From PubChem BioAssay AID652057 (Broad Institute, 2013) come the findings set out here.

In all, about 1,400 compounds went through this assay and about 1,000 (71%) were called active. The set was probably picked from earlier hits. These entries were drawn from the full list. Measured potencies and affinities stand elsewhere. Values without a mark were called inactive. No rule for the calls is given here.

The experiment can be described thus: blockers of HIV-1 envelope-mediated cell-cell fusion – cherry-pick, dose response (AID 652057). The following applies: HeLa-JRFL Env/CEM21 cell fusion, luciferase; series mostly up to 35 µM; activity change, negative = inhibition: at the top concentration.
Regarding `COc1ccc(N2CCN(C(=O)C3CCC(Cn4c(=S)[nH]c5ccccc5c4=O)CC3)CC2)cc1` (stereo unspecified), the “activity change, negative = inhibition” value was -2.4%. Regarding `C[C@@H]1CN([C@H](C)CO)S(=O)(=O)c2ccc(C#Cc3cccc(F)c3)cc2O[C@@H]1CN(C)C(=O)CN1CCOCC1`, the “activity change, negative = inhibition” value was -5.15%.

`Cc1[nH]c2ccccc2c1/C=N\NC(=O)c1ccccc1Cl`: the “activity change, negative = inhibition” value was 12.4%. Turning to `CCn1c(/C=C/N(C)c2ccccc2)[n+](CC)c2ccc(Cl)cc21`, the “activity change, negative = inhibition” value is -4.27%. For the molecule `Cc1nc2ccccc2c2oc(C(=O)NCc3ccc4c(c3)OCO4)cc12`, the “activity change, negative = inhibition” value is 14.1%.

`O=C(C[C@H]1C[C@H]2c3cc(NC(=O)C4CCC4)ccc3O[C@H]2[C@H](CO)O1)NCc1ccc2c(c1)OCO2`: the “activity change, negative = inhibition” value is -8.88%.

`O=C(Nc1cc2c3c(c1)CC(=O)N3CCC2)c1ccc(Cl)cc1`: the “activity change, negative = inhibition” value is 36.2%.

Consider `COC(=O)[C@]12CCCCC=C1N(Cc1ccco1)C(=O)[C@H](CC(=O)NCCc1ccccc1OC)C2`, for which the “activity change, negative = inhibition” value was -2.88%. Take `Cc1nn(C)c(Cl)c1NC(=O)OCc1ccc(Cl)cc1Cl`: the “activity change, negative = inhibition” value is 11.7%. Under `COc1ccc(CCNC(=O)COC(=O)c2cccn2C)cc1` stands -14%; under `O=C(Nc1cccn(Cc2c(Cl)cccc2Cl)c1=O)c1ccc(Cl)cc1`, 33.5%.

On to `COc1ccccc1S(=O)(=O)Cc1ccc(C(=O)N2CCN(c3cccc(Cl)c3)CC2)o1`, for which the “activity change, negative = inhibition” value is 29.9%.

Turning to `O=C(c1ccccc1F)N1CCN(Cc2cccc(Cl)c2)CC1`, the “activity change, negative = inhibition” value is -4.77%. Under `O=C(COc1ccc(-n2cnnn2)cc1)Nc1ccc(F)c(F)c1` stands -25.8%. Consider `Cn1c(CN2CCCCC2)nc2cc(NC(=O)c3ccc(Cl)cc3)ccc21`, for which the “activity change, negative = inhibition” value is 8.53%.

As to `COC(=O)[C@H](Cc1ccccc1)NC(=O)Cn1cnc(C(=O)Nc2ccc(C)c(C)c2)n1`, the “activity change, negative = inhibition” value is 4.14%. Turning to `CNC[C@H]1Oc2c(NC(=O)Nc3ccc4c(c3)OCO4)cccc2C(=O)N([C@H](C)CO)C[C@@H]1C`, the “activity change, negative = inhibition” value is 1.72%. `Cc1ccc(NC(=O)c2ccc(OCC3CCCO3)cc2)cc1Cl` (stereo unspecified): the “activity change, negative = inhibition” value was 107%. Regarding `CCOc1ccc(-c2cc(CCCC(=O)Nc3cccc(OC)c3)no2)cc1`, the “activity change, negative = inhibition” value was -22.4%.

As to `O=C(Cc1ccc(Cl)cc1Cl)Nc1ccncc1`, the “activity change, negative = inhibition” value is -15.4%. On to `C[C@@H]1CN([C@@H](C)CO)C(=O)c2cc(NS(=O)(=O)c3ccccc3)ccc2O[C@H]1CN(C)Cc1ccc(Oc2ccccc2)cc1`, for which the “activity change, negative = inhibition” value was -26.4%.

On to `Cc1onc(-c2ccccc2)c1C(=O)NC(=S)NNC(=O)c1ccc(O)cc1`, for which the “activity change, negative = inhibition” value is -13.1%. For the molecule `Cc1onc(-c2ccccc2)c1C(=O)Nc1ccc(Br)cc1Cl`, the “activity change, negative = inhibition” value was 13.9%. Consider `O=C(C[C@@H]1C[C@@H]2c3cc(NC(=O)C4CCC4)ccc3O[C@@H]2[C@@H](CO)O1)NCC(F)(F)F`, for which the “activity change, negative = inhibition” value is 13%. To `Cc1ccc(S(=O)(=O)N(C)c2ccc(C(=O)N3CCN(Cc4ccc5c(c4)OCO5)CC3)cc2)cc1` belongs -15.9%.

As for `c1ccc2c(c1)OCC(CNc1ncnc3nc[nH]c13)O2` (stereo unspecified), the “activity change, negative = inhibition” value is -65.2%. For `Cc1nc2sc(C(c3ccco3)N3CCC(Cc4ccccc4)CC3)c(O)n2n1` (stereo unspecified), the “activity change, negative = inhibition” value is 11.1%. To `N#Cc1c(NCc2ccccc2)ccnc1NCc1cccnc1` belongs -29.1%; to `Cc1cc(C)c(CN2CCN(C(=O)Cn3cnc4c(NCc5ccccc5)ncnc43)CC2)c(C)c1`, -26.3%; to `C[C@H]1CN([C@@H](C)CO)C(=O)c2cccc(NC(=O)Nc3ccc(C(F)(F)F)cc3)c2O[C@H]1CN(C)S(=O)(=O)c1ccccc1`, -3.18%. `C[C@@H]1CN([C@@H](C)CO)C(=O)c2cc(C3=CCCC3)cnc2O[C@@H]1CN(C)Cc1ccc(C(=O)O)cc1`: the “activity change, negative = inhibition” value is -5.8%. Turning to `Cc1cc(C(=O)NC2CCCc3c2cnn3-c2ccc(C(C)(C)C)cc2)nn1C` (stereo unspecified), the “activity change, negative = inhibition” value is -25.5%. Under `c1coc(CNc2c3c(nc4ccccc24)CCC3)c1` stands -14.9%; under `C[C@H](CO)N1C[C@H](C)[C@@H](CN(C)S(=O)(=O)c2ccc(F)cc2)Oc2ccc(NS(=O)(=O)c3cn(C)cn3)cc2CC1=O`, -5.55%. Take `O=C(c1cc(COc2cccc(C(F)(F)F)c2)on1)N1CCC(c2ccncc2)CC1`: the “activity change, negative = inhibition” value is -27.1%. Under `CCC(=O)N(C)C(c1ccccc1Cl)c1nnnn1-c1c(C)cccc1C` (stereo unspecified) stands 4.37%; under `O=C(c1ccc(S(=O)(=O)Nc2ccc(F)cc2)cc1)N1CCN(C(=O)c2ccco2)CC1`, -4.91%.

In the case of `Cc1cc(C)nc(/N=C(\N)Nc2ccc(CC(=O)OC(C)C)cc2)n1`, the “activity change, negative = inhibition” value was -17.8%.

Consider `O=C(Nc1ccc(CN2CCOCC2)cc1)c1ccc(-c2cccc(Cl)c2)o1`, for which the “activity change, negative = inhibition” value is 5.42%. As for `C#CCn1c(=O)c2c(ncn2C)n(C)c1=O`, the “activity change, negative = inhibition” value is 7.39%. Take `CCNC(=O)C[C@H]1CC[C@@H]2[C@@H](COc3ccc(NC(=O)Cc4cccs4)cc3C(=O)N2C)O1`: the “activity change, negative = inhibition” value is 11.1%. Turning to `COCC(=O)Nc1ccc2c(c1)C(=O)N(C)[C@H]1CC[C@H](CC(=O)NC3CCCC3)O[C@H]1CO2`, the “activity change, negative = inhibition” value is 36.4%. Turning to `CN1C(=O)c2cc(NC(=O)NC3CCCC3)ccc2OC[C@@H]2O[C@H](CC(=O)NC3CCC3)CC[C@@H]21`, the “activity change, negative = inhibition” value is 25.5%.

For `CCNC(=O)Nc1ccc2c(c1)C(=O)N(C)[C@@H]1CC[C@@H](CC(=O)NCC3CCCCC3)O[C@@H]1CO2`, the “activity change, negative = inhibition” value is 17.7%. To `Cc1nn(C)cc1NC(=O)C[C@H]1CC[C@@H]2[C@@H](COc3ccc(NC(=O)C4CCC4)cc3C(=O)N2C)O1` belongs -19.4%. Regarding `CCNC(=O)C[C@@H]1CC[C@@H]2[C@@H](COc3ccc(NC(=O)Cc4cccs4)cc3C(=O)N2C)O1`, the “activity change, negative = inhibition” value was 3.59%. For `COc1ccc(OC)c(NC(=O)COc2ccc3c(c2)CCC3)c1`, the “activity change, negative = inhibition” value was -12.7%. As to `Cc1ccc(S(=O)(=O)Nc2ccc3c(c2)C(=O)N([C@H](C)CO)C[C@@H](C)[C@H](CN(C)S(=O)(=O)c2ccc(F)cc2)O3)cc1`, the “activity change, negative = inhibition” value is 5.5%. As to `Cc1ccc(S(=O)(=O)N(C)C[C@@H]2Oc3ccc(NS(=O)(=O)c4ccc(Cl)cc4)cc3C(=O)N([C@@H](C)CO)C[C@H]2C)cc1`, the “activity change, negative = inhibition” value was 24.5%. As for `CCNC1CCC(Nc2ccnc3cc(Cl)ccc23)CC1` (stereo unspecified), the “activity change, negative = inhibition” value is 60.5%. Under `COc1ccc(NS(=O)(=O)c2cccc(C(=O)NNC(=O)CNC(=O)c3ccc(C)cc3)c2)cc1` stands -10.4%; under `CC(=O)Nc1ccc(C(=O)OCC(=O)NC(=O)NCc2ccccc2)cc1`, 52.2%.

For `Cc1ccc(-n2nnnc2SCn2nnc3ccccc3c2=O)c(C)c1`, the “activity change, negative = inhibition” value was 3.87%. With `COc1ccccc1CN(C)C(=O)CN1CCN(C(=O)c2cccs2)CC1`, the “activity change, negative = inhibition” value was -2.17%. Turning to `C[C@@H]1CN([C@@H](C)CO)S(=O)(=O)c2ccc(-c3ccc(F)cc3)cc2O[C@H]1CN(C)C(=O)C1CCCCC1`, the “activity change, negative = inhibition” value was -71.4%. To `CC(=O)OC1c2ccccc2C(=O)N1c1ccccc1C` (stereo unspecified) belongs 16.1%.
